Among the data in PubChem BioAssay are z-score and composite z-score values, retold here.

The nature of experiment [1]: A549 cell viability effects, profiling panel, calcein-AM fluorescence, 48 h, basal (AID 1162). Further: test concentration not given here. Particulars: higher = more signal.
Experiment [2] in a line: adipocyte viability effects, profiling panel, cell-based, 3T3-L1 adipocytes, calcein-AM fluorescence, 48 h, basal (AID 1163). Further: test concentration not given here. Conditions: 3T3-L1 adipocytes viability, higher = more signal.
Experiment [3] in a line: HepG2 cell viability effects, profiling panel, calcein-AM fluorescence, 48 h, basal (AID 1164). Further: test concentration not given here. Particulars: higher = more signal.
A short description of experiment [4]: MM1S cell viability effects, profiling panel, calcein-AM fluorescence, 48 h, basal (AID 1165).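 Further: viability of MM1S multiple myeloma cells under basal unstimulated conditions; test concentration not given here.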 Conditions: higher = more signal.
Experiment [5] in a line: basal RPMI8226 viability, no added stimulus, profiling panel, cell-based, calcein-AM fluorescence, 48 h, PK04 Diversity Set (AID 1166).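 Further: cells grown under basal conditions without added stimulus; test concentration not given here.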 Conditions: RPMI8226 myeloma viability, higher = more signal.
A short description of experiment [6]: basal HepG2 mitochondrial membrane potential changes, profiling panel, cell-based, JC-1 fluorescence, 24 h, 100 nL compound (AID 1167). Further: test concentration not given here. Conditions: higher = more signal.
Experiment [7] is described as follows: basal 3T3-L1 adipocyte mitochondrial potential changes, profiling panel, cell-based, JC-1 fluorescence, 3T3-L1 adipocytes, 24 h, 100 nL compound (AID 1168). Further: test concentration not given here. Particulars: JC-1 mitochondrial fluorescence, higher = more signal, called active from +8 up or from −8 down.
Experiment [8] in a line: basal RPMI8226 mitochondrial membrane potential changes, profiling panel, cell-based, JC-1 fluorescence, 24 h, 100 nL compound (AID 1169). Further: test concentration not given here. Conditions: RPMI8226 myeloma, JC-1 mitochondrial potential fluorescence, higher = more signal.
Experiment [9] is described as follows: basal MM1S mitochondrial membrane potential changes, profiling panel, cell-based, JC-1 fluorescence, 24 h, 100 nL compound (AID 1170). Further: test concentration not given here. Conditions: higher = more signal.
Experiment [10] in a line: A549 lung cancer cell viability effects, profiling panel, resazurin fluorescence, 24 h, PK04 Diversity Set (AID 1171). Further: test concentration not given here. Conditions: higher = more signal, called active from +8 up or from −8 down. In general terms: Alamar Blue is a resazurin reagent that responds to reducing activity.
Experiment [11] in a line: HepG2 liver cancer cell viability effects, profiling panel, resazurin fluorescence, 24 h, PK04 Diversity Set (AID 1172). Further: test concentration not given here. Particulars: higher = more signal.
The nature of experiment [12]: basal S. cerevisiae growth modulation, no modifier, primary screen, OD600, strain BY4716, 24 h, basal condition (AID 1173). Particulars: OD600, 24 h, higher = more signal, called active from +8 up or from −8 down.
Experiment [13] in a line: MM1S myeloma cell viability, profiling panel, resazurin fluorescence, basal, 24 h, PK04 Diversity Set (AID 1174). Further: test concentration not given here. Conditions: higher = more signal, called active from +8 up or from −8 down.
Experiment [14] deals with Dihydroorotate dehydrogenase (quinone), mitochondrial (Plasmodium falciparum (isolate 3D7)) (UniProt Q08210). Description: PfDHODH enzyme inhibitors, primary screen, biochemical, C-terminal His tag, absorbance 600 nm (AID 1175).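 Further: recombinant parasite enzyme with a five histidine tag at its C terminus; test concentration not given here.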 Particulars: DCIP absorbance 600 nm, higher = more signal, called active from +8 up or from −8 down.
Sequence of Dihydroorotate dehydrogenase (quinone), mitochondrial (Plasmodium falciparum (isolate 3D7)) (Q08210 whole entry, looked up): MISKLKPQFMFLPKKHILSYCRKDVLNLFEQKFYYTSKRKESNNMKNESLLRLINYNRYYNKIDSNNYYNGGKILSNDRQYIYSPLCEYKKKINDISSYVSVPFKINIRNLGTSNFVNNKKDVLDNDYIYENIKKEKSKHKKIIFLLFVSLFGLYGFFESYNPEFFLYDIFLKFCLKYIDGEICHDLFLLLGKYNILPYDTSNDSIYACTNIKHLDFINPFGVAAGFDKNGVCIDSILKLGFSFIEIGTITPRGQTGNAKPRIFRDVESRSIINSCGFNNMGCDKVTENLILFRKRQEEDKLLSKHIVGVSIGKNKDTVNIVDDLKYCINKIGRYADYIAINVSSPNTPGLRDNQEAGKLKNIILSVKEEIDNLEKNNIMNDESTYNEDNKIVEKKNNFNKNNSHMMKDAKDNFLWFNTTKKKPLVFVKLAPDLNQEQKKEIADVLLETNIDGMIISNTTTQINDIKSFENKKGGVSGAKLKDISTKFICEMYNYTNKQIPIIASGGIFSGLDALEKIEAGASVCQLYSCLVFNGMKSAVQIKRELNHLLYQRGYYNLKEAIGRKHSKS
Experiment [15] can be described thus: P. aeruginosa biofilm formation inhibitors, primary screen, strain PAO1, LB-PBS medium, absorbance 600 nm (AID 1176). Further: test concentration not given here. Conditions: P. aeruginosa PAO1 growth/biofilm, A600, 12 h; higher = more signal.
Experiment [16] is described as follows: S. cerevisiae RM11-1a growth modifiers, primary screen, strain RM11-1a, OD600, basal, 24 h (AID 1177).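 Further: cultures grown under basal conditions with no added stressor; test concentration not given here.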 Particulars: OD600, 24 h, higher = more signal, called active from +8 up or from −8 down.
Experiment [17] is described as follows: E. coli acrAB mutant growth effects, primary screen, E. coli filamentation inducers, strain DRC39, OD650, 24 h (AID 1178).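 Further: growth measured as culture turbidity by optical density at 650 nm; test concentration not given here.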 Conditions: higher = more signal, called active from +8 up or from −8 down.
Experiment [18] can be described thus: E. coli acrAB mutant growth effects, primary screen, E. coli filamentation inducers, strain DRC39, OD650, 48 h (AID 1179).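 Further: screen aims at cell division blockers that make cells filament.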 Conditions: E. coli DRC39 delta-acrAB growth, higher = more signal, called active from +8 up or from −8 down.
A short description of experiment [19]: RPMI8226 myeloma cell viability, profiling panel, resazurin fluorescence, basal, 24 h, PK04 Diversity Set (AID 1180).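 Further: RPMI8826 multiple myeloma cell line at 5000 cells per well; test concentration not given here.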 Particulars: higher = more signal.
Experiment [20] has as its target E3 ubiquitin-protein ligase XIAP (Homo sapiens) (UniProt P98170). The experiment can be described thus: XIAP binders, primary screen, biophysical, small-molecule microarray, fluorescence 635 nm (AID 1181).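 Further: score merges 667 nm emission and signal to noise over triplicate slides.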 Conditions: small-molecule microarray binding, higher = more signal.

SMILES strings stand for the structures. Activity calls are given as the source filed them. Unless noted, how the calls were made is not given here.

Sequence of E3 ubiquitin-protein ligase XIAP (Homo sapiens) (P98170 whole entry, looked up): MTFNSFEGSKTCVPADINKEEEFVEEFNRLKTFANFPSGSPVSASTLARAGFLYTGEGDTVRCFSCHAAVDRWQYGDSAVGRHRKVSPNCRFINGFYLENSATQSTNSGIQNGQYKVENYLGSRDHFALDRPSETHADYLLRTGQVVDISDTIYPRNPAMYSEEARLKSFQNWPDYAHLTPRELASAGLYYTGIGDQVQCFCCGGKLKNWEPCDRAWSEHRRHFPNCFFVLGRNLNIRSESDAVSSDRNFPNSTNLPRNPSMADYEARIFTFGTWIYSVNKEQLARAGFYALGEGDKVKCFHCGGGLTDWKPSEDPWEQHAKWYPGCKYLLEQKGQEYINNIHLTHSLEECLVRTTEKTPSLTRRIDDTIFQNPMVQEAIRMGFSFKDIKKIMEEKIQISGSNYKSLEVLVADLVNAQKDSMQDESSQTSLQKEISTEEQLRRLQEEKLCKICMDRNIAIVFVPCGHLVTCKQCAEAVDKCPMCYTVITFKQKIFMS

Take `CN(C)CCCNC(=O)[C@@]1(C)c2ccccc2C(=O)N(Cc2cc(C(F)(F)F)cc(C(F)(F)F)c2)[C@H]1c1ccc(CO)cc1`: the z-score in experiment [1] is -0.434; in experiment [2] it was 0.157; in experiment [3], 0.221; in experiment [4], -0.309; in experiment [5] it was -2.36; in experiment [6], 1.31. Moreover, the z-score in experiment [7] was -0.36 (inactive); in [8], -0.0152; in experiment [9], -0.279; in experiment [10] it was -0.832 (inactive); in experiment [11] it was -1.19; in [12], -0.808 (inactive). Further, the z-score in [13] is -0.244 (inactive); in experiment [15] it was 1.98 (inactive); in experiment [16] it was 0.874 (inactive); in experiment [17], 0.365 (inactive); in experiment [18], -1.39 (inactive); in experiment [19], -0.0867. The composite z-score in [14] was 0.779 (inactive); in experiment [20], -0.239.
Consider `CN1C(=O)C2C=CC(C(O)C3CCCCC3)N(N3CCCCC3)C2C1=O` (stereo not given), for which the z-score was -1.21 in experiment [1]; -0.52 in [2]; -0.517 in experiment [3]; -0.163 in experiment [4]; 0.084 in experiment [5]; -0.968 in experiment [6]. The z-score is -0.347 (inactive) in experiment [7]; -0.763 in [8]; -0.228 in experiment [9]; -0.167 (inactive) in experiment [10]; -0.435 in experiment [11]; 0.369 (inactive) in experiment [12]. The z-score in experiment [13] is -0.752 (inactive); in experiment [15] it was 0.158 (inactive); in [16], 1.51 (inactive); in experiment [17], -0.501 (inactive); in experiment [18], -0.406 (inactive); in experiment [19] it was -0.487. In addition, the composite z-score in experiment [14] is 0.419 (inactive); in experiment [20], -0.0548.
In the case of `CN(C)CCCNC(=O)[C@@H]1c2ccccc2C(=O)N(CC23CC4CC(CC(C4)C2)C3)[C@H]1c1ccc(CO)cc1`, the z-score in experiment [1] was -0.104; in [2], 0.195; in experiment [3], -0.99; in experiment [4], -3.75; in experiment [5] it was -1.91; in experiment [6], 1.44. The z-score in experiment [7] is -0.211 (inactive); in [8] it was -0.296; in [9] it was -1.73; in experiment [10] it was 1.21 (inactive); in experiment [11], -0.701; in experiment [12] it was -3.33 (inactive). Also, the z-score was -0.809 (inactive) in experiment [13]; 0.0435 (inactive) in experiment [15]; 0.28 (inactive) in [16]; 0.309 (inactive) in experiment [17]; 0.401 (inactive) in experiment [18]; -0.692 in [19]. Besides, the composite z-score in experiment [14] was -0.184 (inactive); in [20], 0.0973.
Consider `C=CCOC(=O)[C@H]1[C@@H]2C(=O)O[C@@H](c3ccccc3)[C@@H](c3ccccc3)N2[C@@H](c2ccc(OCCOC(=O)[C@H]3C[C@H]4C(=O)N[C@@H](Cc5ccccc5)C(=O)N4[C@H]3c3cccc(OCCO)c3)cc2)[C@]12C(=O)Nc1ccc(I)cc12`, for which the z-score in experiment [1] is -0.894; in [2], -0.532; in experiment [3], 0.933; in experiment [4] it was -0.234; in [5] it was -0.766; in experiment [6], -1.54. For the same compound, the z-score is -0.346 (inactive) in experiment [7]; -0.713 in experiment [8]; -1.41 in experiment [9]; -0.461 (inactive) in experiment [10]; 0.169 in experiment [11]; 1.42 (inactive) in [12]. For the same compound, the z-score is -0.446 (inactive) in experiment [13]; 2.17 (inactive) in experiment [15]; 1.04 (inactive) in experiment [16]; -0.0281 (inactive) in experiment [17]; 0.0436 (inactive) in [18]; 0.0282 in experiment [19]. For the same compound, the composite z-score in experiment [14] is 0.64 (inactive); in experiment [20], -0.105.
With `COc1ccc([Si](C)(C)[C@@H]2[C@@H](CC(=O)N3CCC[C@H]3CO)O[C@]3(C(=O)N(Cc4ccc(N5C(=O)c6cccc7cccc5c67)cc4)c4ccccc43)[C@H]2C)cc1`, the z-score in [1] was -1.22; in [2], 1.43; in experiment [3], -2.94; in [4], -2.75; in [5] it was -4.35; in experiment [6] it was -1.18. For the same compound, the z-score in [7] was -0.209 (inactive); in [8], -1.01; in experiment [9], -2.21; in experiment [10] it was -3.19 (inactive); in experiment [11] it was -2.57; in experiment [12], 0.165 (inactive). Moreover, the z-score in experiment [13] was -2.82 (inactive); in experiment [15], -0.012 (inactive); in experiment [16], 1.36 (inactive); in experiment [17], 0.3 (inactive); in experiment [18] it was -0.138 (inactive); in [19] it was -4.75. For the same compound, the composite z-score in experiment [14] was -0.0108 (inactive); in [20], -0.0386.
With `C=C(/C=C/CNS(=O)(=O)c1ccc(C)cc1)[C@H](O)[C@H]1CCCN1S(=O)(=O)c1ccccc1[N+](=O)[O-]`, the z-score is 0.623 in experiment [1]; 0.581 in experiment [2]; -0.291 in experiment [3]; -1.28 in experiment [4]; -0.264 in experiment [5]; -1.79 in experiment [6]. In addition, the z-score in experiment [7] is -0.221 (inactive); in experiment [8], -0.525; in experiment [9], -0.0633; in experiment [10] it was 0.594 (inactive); in experiment [11], -0.0339; in [12], 0.587 (inactive). The z-score was 0.113 (inactive) in [13]; -0.447 (inactive) in experiment [15]; 1.41 (inactive) in experiment [16]; 1.45 (inactive) in experiment [17]; 0.579 (inactive) in experiment [18]; 0.0925 in experiment [19]. In addition, the composite z-score in experiment [14] is 0.858 (inactive); in experiment [20] it was -0.0582.
On to `O=C(N1CCCCC1)[C@@]1(Cc2ccccc2)COC(c2ccc(OCCCO)cc2)=N1`, for which the z-score in experiment [1] is -1.14; in [2], 0.675; in experiment [3], -0.159; in [4] it was -3.14; in experiment [5], -1.77; in experiment [6], -2.33. The z-score in experiment [7] was 0.987 (inactive); in experiment [8], -1.08; in experiment [9], -0.923; in experiment [10] it was 1.68 (inactive); in experiment [11] it was 0.271; in [12], -5.06 (inactive). For the same compound, the z-score in [13] was -0.949 (inactive); in experiment [15] it was 0.258 (inactive); in experiment [16] it was 2.13 (inactive); in experiment [17], 0.401 (inactive); in [18], 0.0519 (inactive); in [19], 0.482. Further, the composite z-score in experiment [14] was -0.447 (inactive); in [20], 0.284.
With `CCOC(=O)C[C@H]1[C@H](OC(=O)c2ccc(-c3ccccc3)cc2)[C@@H](NC(=O)c2ccc3ccccc3n2)c2cc(OCCCO)ccc2N1C(=O)c1ccccc1`, the z-score in experiment [1] was -1.05; in experiment [2], 0.312; in experiment [3] it was -0.677; in experiment [4], 0.23; in experiment [5], -0.248; in experiment [6] it was 1.35. In addition, the z-score was -0.248 (inactive) in [7]; 0.224 in [8]; 0.0802 in experiment [9]; 0.0216 (inactive) in [10]; -0.576 in experiment [11]; 1.11 (inactive) in [12]. The z-score is -0.421 (inactive) in experiment [13]; -0.37 (inactive) in experiment [15]; 0.97 (inactive) in [16]; 0.353 (inactive) in [17]; 0.287 (inactive) in experiment [18]; -0.193 in experiment [19]. The values for the composite z-score in experiment [14] and in experiment [20] were 0.421 (inactive) and -0.286, respectively.
